Screens as filed in PubChem BioAssay.
HEK cytotox: cytotoxic compounds in HEK 293 cells | HEK 293 viability, ATP luminescence (CellTiter-Glo), 48-72 h | Potency, µM (doses to about 115 µM), without a hit: top-dose activity change, negative = cytotoxicity, usual class: inhibitors | hit rate 6.6% among 94,000 | AID 1345083; note: nearly all actives have a fitted effect of over 60% in size
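Cells seeded first (HEK 293, 250 cells/well), then compound added by pintool. Incubation ran 48 or 72 hr at 37 degree Celsius. CellTiter-Glo was added and luminescence imaged after 10 min at room temperature.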
Luciferase inh: Photinus pyralis luciferase inhibition | P08659 | purified P. pyralis luciferase, luminescence, biochemical | Potency, µM (doses to about 115 µM), actives largely listed as inhibitors | hit rate 2.5% among 76,000; note: nearly all actives have a fitted effect of over 65% in size
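Purified P. pyralis luciferase (10nM final) in 50mM Tris acetate pH 7.5, 10mM Mg acetate, 0.01% Tween-20, 0.05% BSA with 10uM D-luciferin and 10uM ATP. Compounds titrated qHTS. Luminescence imaged on CCD.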
NPR1 antag: blocks ANP-stimulated signaling of human Npr1 receptor. P16066. HEK293 hNpr1 GloSensor cGMP, ANP-stimulated luminescence. Potency, µM (titrated, usually from 46.3 µM), for inactives: top-dose activity change, negative = inhibition, hits mostly inhibitors. hit rate 1.6% among 76,000. AID 1347048; calls by dose curve; note: nearly all actives have a fitted effect of over 60% in size
Target sequence (P16066 whole entry, looked up): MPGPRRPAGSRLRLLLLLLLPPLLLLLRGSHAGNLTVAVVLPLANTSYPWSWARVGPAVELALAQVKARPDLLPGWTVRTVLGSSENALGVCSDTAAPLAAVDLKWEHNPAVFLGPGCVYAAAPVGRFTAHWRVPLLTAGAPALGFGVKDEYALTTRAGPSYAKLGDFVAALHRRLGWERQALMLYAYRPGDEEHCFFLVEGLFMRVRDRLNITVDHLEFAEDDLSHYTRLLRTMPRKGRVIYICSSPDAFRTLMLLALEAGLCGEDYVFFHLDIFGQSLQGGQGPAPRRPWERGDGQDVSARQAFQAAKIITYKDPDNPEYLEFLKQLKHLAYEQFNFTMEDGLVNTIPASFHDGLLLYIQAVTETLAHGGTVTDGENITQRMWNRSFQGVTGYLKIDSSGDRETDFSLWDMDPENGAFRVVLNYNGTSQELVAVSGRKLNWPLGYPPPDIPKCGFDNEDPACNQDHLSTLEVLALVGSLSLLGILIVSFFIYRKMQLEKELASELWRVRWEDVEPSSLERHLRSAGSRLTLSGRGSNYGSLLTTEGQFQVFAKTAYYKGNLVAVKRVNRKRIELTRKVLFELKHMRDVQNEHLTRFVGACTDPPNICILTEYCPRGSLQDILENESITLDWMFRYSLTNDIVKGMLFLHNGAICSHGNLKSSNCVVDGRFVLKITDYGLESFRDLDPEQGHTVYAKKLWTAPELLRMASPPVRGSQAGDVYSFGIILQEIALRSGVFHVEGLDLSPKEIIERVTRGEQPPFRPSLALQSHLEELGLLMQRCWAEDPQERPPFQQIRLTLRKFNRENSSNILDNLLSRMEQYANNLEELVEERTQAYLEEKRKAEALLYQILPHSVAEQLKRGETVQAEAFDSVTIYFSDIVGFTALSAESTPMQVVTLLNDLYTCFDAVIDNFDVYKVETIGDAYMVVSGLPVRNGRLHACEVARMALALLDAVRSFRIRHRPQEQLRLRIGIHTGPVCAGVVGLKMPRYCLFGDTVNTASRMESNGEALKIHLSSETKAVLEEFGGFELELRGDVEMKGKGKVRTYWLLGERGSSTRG
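Compound pre-incubated 30 min at room temperature on GloSensor-loaded HEK293 cells stably carrying hNpr1 and the pGS-40F cGMP biosensor. Stimulation uses hNppA at 0.1 nM final; luminescence is taken at baseline and 20 min post-agonist.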
3T3 cytotox: NIH 3T3 cell cytotoxicity; Potency, µM (doses to about 96.7 µM), inactives show at the highest dose activity change, negative = cytotoxicity, most hits filed as inhibitors; hit rate 4.3% among 94,000; NIH 3T3 viability, CellTiter-Glo ATP luminescence, 48-72 h; note: nearly all actives have a fitted effect of over 55% in size
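Cytotoxicity was measured by CellTiter-Glo ATP luminescence after 48 or 72 h compound exposure at 37 °C. Mouse NIH 3T3 fibroblasts were seeded at 400 cells/well and dosed by 23 nL pin transfer.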
Starred values were filed as active, the others as inactive; i = inactive; ? = inconclusive; . = not tested or not shown; ! = a repeat was not active; [ ] = dose if it differs, or a comment. An excerpt weighted towards active compounds, which were near 11% of everything screened. Unless noted, calls come from the whole dose curve; as a rule, active = well fitted curve in the direction sought with a large enough effect; inconclusive = small, poorly fitted or top-dose-only effect, or another doubt; inactive = no such curve, though single readings can be large; an effect the other way counts as inactive or inconclusive. % is set by controls: 0 for no effect and ±100 for the full control effect; potency is the fitted concentration of half-maximal effect.

SMILES	HEK cytotox	Luciferase inh	NPR1 antag	3T3 cytotox
OC1CCC(NCc2ccc(-c3cnc4c(OCc5ccccc5)nccn34)cc2)CC1 (stereo not drawn)	50µM*	i	4%[70.6 µM]	22µM*
C=CCn1cc2c3c(cccc31)[C@H](CC(C)C)N[C@H](C(=O)NC1CCCC1)C2	40µM*	i	0%[70.6 µM]	32µM*
Cc1cccc(CN2C[C@@H]3C(=O)N(C)C(=O)[C@@H]3C2)c1	-9%	i	4%	-10%
COc1ccc(-c2cn3c(n2)CO[C@@H](CNCc2nccn2C)C3)cc1	-7%[172 µM]	?	7%[70.6 µM]	-8%[174 µM]
O=[S+]([O-])(c1ccccc1)N1CC2(COCCN(c3nccc(C(F)(F)F)n3)C2)C1	89µM*	i	-5%[70.6 µM]	?
O=C(NCC1CC1)c1cc(-c2cccc(C(F)(F)F)c2)c2cccn2n1	28µM*	.	.	?
Cc1ccc(OCc2nc(C3CCCN3C(=O)Nc3ccccc3)no2)cc1 (stereo not drawn)	89µM*	.	.	?
Cc1nn(-c2ccccc2)c2c1C(C(C)C)N(C1CN(C(=O)c3ccc(Cl)cc3)C1)C2=O (stereo not drawn)	32µM*	.	.	?
COc1ccc2nc3n(c2c1)[C@@H](CNCc1cnc2ccccc2c1)COC3	-27%[172 µM]	i	-15%[70.6 µM]	-25%[138 µM]
CNC(=O)NC[C@H]1CCN(Cc2ccc(OC)c(OC)c2)C[C@H]1N(C)C	i	i	2%	i
O=C(Nc1nc2c(s1)CCC2)C1CC(=O)N(c2n[nH]c3cccc(F)c23)C1 (stereo not drawn)	45µM*	i	1%	?
COCCOC1CCN(C(=O)NCc2ccc(C)cc2)CC1	1%	i	4%	-15%
O=C1Nc2ccccc2CN(Cc2ccccc2)C12CCNC2 (stereo not drawn)	?	.	.	89µM*
Cc1ccc(NC(=O)c2cn3cc(-c4ccccc4)sc3n2)cc1	-21%[172 µM]	.	.	-30%[138 µM]
CC1CCN(C(=O)c2csc(N3CCN(c4ccc(Cl)cc4)CC3)n2)CC1	?	i	?	?
CN(Cc1ccc(-c2ccccc2)cc1)Cc1nccs1	?	45µM*	10µM*	?
CCn1ccc2sc(C)c(C(=O)NCc3ccc(Br)cc3)c2c1=O	-14%	i	-4%	-2%
NCc1cccc(-c2cc(F)cc(F)c2)c1	?	.	.	89µM*
CCc1noc(CC2CCOC3(CCN(S(=O)(=O)c4cc(F)ccc4C)CC3)C2)n1 (stereo not drawn)	?	i	?	?
Cc1nn2c(c1-c1ccccc1Oc1ccccc1)N(C(=O)c1cccc(C#N)c1)CCC2	71µM*	i	-19%[70.6 µM]	?
O=c1[nH]c(C2CCCN(Cc3ccccc3)C2)nc2ccc(F)cc12 (stereo not drawn)	50µM*!	i	-12%[70.6 µM]	28µM*!
Cc1ccc(CC(=O)N2CCC(CC(=O)NCc3ccccc3)C2)cc1 (stereo not drawn)	-24%	i	-1%	-6%
CCCCCNC(=O)CCN(CCCC)C(=O)c1ccoc1	-5%	i	-5%	-28%
CCOc1cccn2c(=O)c(-c3cc(C)n(-c4ccc(Cl)cc4)n3)c(C)nc12	?	i	-1%	-15%
CCOCCOC1CCN(C(=O)c2cccc3[nH]ccc23)CC1	-2%	35µM*	-1%	i
SMILES	HEK cytotox	Luciferase inh	NPR1 antag	3T3 cytotox
CN1CCCN(C(=O)C2CCCC2)c2ccccc21	89µM*	i	-5%	?
COCCc1noc(-c2nc(-c3ccccc3)no2)n1	-24%	20µM*	-5%	-10%
COc1cccc(-c2nc3cnccn3c2NCCC(=O)N2CCN(C)CC2)c1	0%	i	1%	i
CN(CC1(C)CCOCC1)C(=O)c1ccco1	-12%	i	2%	-15%
COc1ccc(CNC(=O)C2CCN(C(=O)c3ncn4c3COC(c3ccccc3)C4)CC2)cc1 (stereo not drawn)	-2%	16µM*	-15%	-1%
Cc1nn(-c2ccc(C(C)(C)C)cc2)c(C)c1[C@@H]1C=C[C@@H](NC(=O)NC(C)C)C1	45µM*	14µM*	?	45µM*
O=c1ncn(CC2CC2)c2ccc(-c3ccc(Cl)cc3)nc12	-19%[172 µM]	i	-13%[70.6 µM]	?
Cc1ccc(CNC(=O)Cn2ccn3nc4c(c3c2=O)CC(C)CC4)cc1 (stereo not drawn)	-7%	i	5%	-17%
COc1ncccc1-c1cnc2[nH]cc(CC(=O)Nc3ccccc3C)c2c1	?	i	-29%[70.6 µM]	?
C[C@@H](NC(=O)Nc1cccnc1)c1onc(-c2ccc(Cl)cc2)c1C(=O)O	i	i	5%[70.6 µM]	-4%[138 µM]
O=C(NCc1ccccc1)c1ccc2nc(-c3ccncc3)oc2c1	-7%	.	.	-14%
COCCCN(CCC(=O)NCCc1ccccc1)C(=O)c1cc(C)oc1C	?	i	-2%	?
O=C(CCc1ccccc1)N1CC(Oc2ccccc2-c2nc(-c3ccccc3)no2)C1	40µM*	.	.	35µM*
Cn1cccc1-c1noc(C2CCN(C(=O)C3(c4ccccc4)CC3)C2)n1 (stereo not drawn)	?	.	.	-37%
O=C1COc2ccc(OCc3cccnc3)nc2CN1Cc1ccccc1F	89µM*	i	?	?
Cn1ccc2c(C(=O)NCCc3cnc[nH]3)nc(-c3ccccc3)cc21	?	?	-12%[70.6 µM]	?
C=CCn1cc2c3c(cccc31)[C@H](CC(C)C)N[C@H](C(=O)N1CCOCC1)C2	100µM*	?	-4%[70.6 µM]	?
O=C1NC2(CCN(Cc3cncs3)C2)Oc2ccccc21 (stereo not drawn)	-7%[172 µM]	i	-16%[70.6 µM]	-16%[138 µM]
Cc1ccc(CC(=O)N2CCC(Cc3nc(-c4ccccc4)no3)CC2)cc1	?	i	?	?
Cc1noc(C)c1-c1cc2c(c(-c3cccc(O)c3)c1)C(=O)N(C)C2	?	i	-2%[70.6 µM]	-51%[138 µM]
COC(=O)[C@H]1CN(C(=O)c2ccc(N(C)C)cc2)CCN1C(=O)c1cccs1	-14%[172 µM]	i	2%[70.6 µM]	-14%[138 µM]
COc1cccc(CNc2ncnc3c2CN(C2CCCC2)C(=O)CN3C)c1	-1%	.	.	?
COC(=O)[C@@H]1Cc2c([nH]c3ccccc23)[C@H]2C[C@@H](NC[C@H]3CCCO3)C[C@@H](c3ccccc3F)N21	79µM*	i	5%	79µM*
CCn1nccc1C(=O)N1CCC2(CC1)CC(N(Cc1ccccc1)C1CC1)CCO2 (stereo not drawn)	45µM*	i	-29%	-21%
CC(C)Cc1cc(CNC(=O)Nc2nnc(C(C)(C)C)s2)on1	45µM*	i	-22%	?
CC1=C[C@@H](CNC(=O)CC2(CC(=O)O)CCCC2)[C@H](C(C)C)C[C@H]1Cc1nc2ccc(F)cc2[nH]1	-15%	i	-14%	-17%
CN(Cc1ccc(C2CCCCO2)s1)CC1CCN(CCc2ccc(F)cc2)CC1 (stereo not drawn)	45µM*	i	-6%	?
COc1cccc(OCc2nc(C(=O)NCc3cn(C)nc3C)co2)c1	-23%	i	-5%	?
CC1(C(=O)NCc2ccncc2)CCc2cnc(NCc3ccccc3)nc21 (stereo not drawn)	-28%[172 µM]	i	5%[70.6 µM]	45µM*
